Test results taken from PubChem BioAssay (NCI).
Compounds without any hit were thinned out: in the full panel of roughly 83,000, 20% have a hit.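 Method: cells in 96-well plates; compound added at one concentration; 48 h incubation; percent growth measured; values under 10 scored active.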 The source made the active and inactive calls.

What follows are compounds tested on HL-60(TB) leukemia (assay: NCI-60 one-dose screen, 48 h (100 = growth as untreated, 0 = no growth, -100 = all killed)). Conditions: 10 µM unless noted.
Method: Growth inhibition of the HL-60(TB) human tumor cell line is measured as a screen for anti-cancer activity. Cells are grown in 96 well plates and exposed to the test compound for 48 hours. Compounds are tested at a single concentration, which is 10^-5 M for most compounds. The reported endpoint is percent growth (GI% or GIPRCNT), where numbers from 0 - 100% represent growth inhibition, and numbers from -100% - 0 represent cell death. For example, a value of 40 represents 60% growth inhibition. A value of 0 means no net growth occurred over the course of the experiment. A value of -40 indicates 40% of cells at the beginning of the experiment died by the end of the experiment. A value of -100 means all cells are dead at the end of the experiment.
NCI-60 Human Tumor Cell Lines Screen was performed using the standard one-dose NCI protocol, which is described in more detail at https://dtp.cancer.gov/discovery_development/nci-60/default.htm.
Compounds with GIPRCNT values below 10 were considered active. Activity score was based on GIPRCNT using the following formula: […]
Score is 0 for GIPRCNT values of 100 or above, 50 for GIPRCNT values of 0, and 100 for GIPRCNT values of -100.

SMILES	growth
Cc1cc(=O)[nH]c(O)c1C#N	100% (inactive)
Fc1ccc(-c2nc(C(Cl)Cl)nc3cc(-c4ccccc4)nn23)cc1	-8.76% (active)
COc1ccc(OC)c(CCn2cncc2-c2c[nH]c3ccc(Cl)cc23)c1	7.06% (active)
N#Cc1ccc(C(=O)CSc2nc(Nc3ccc(S(N)(=O)=O)cc3)c3ccccc3n2)cc1	105% (inactive)
N#Cc1nc(-c2ccccc2)oc1S(=O)(=O)N1CCCCC1	10.5% (inactive)
COc1ccc(N2CCN(C3=C(Cl)C(=O)C(C)=C(C)C3=O)CC2)cc1	80.3% (inactive)
CN1CCN(c2ccc(Nc3nc(NCCNS(=O)(=O)c4ccc(Cl)cc4)c4sccc4n3)cc2)CC1	80.1% (inactive)
C=C1C(=O)O[C@@H]2/C=C(/C)C3=CC(=O)[C@@](C)(C[C@H](OC(=O)/C(C)=C\C)[C@@H]12)O3	-11.9% (active)
NNc1nnc2nc(Nc3ccccc3)nc(Nc3ccc(S(N)(=O)=O)cc3)n12	108% (inactive)
CC(C)C(=O)Nc1ccc(-c2nc(-c3cccc(O)c3)c(-c3ccnc(Br)c3)[nH]2)cc1	-40.4% (active)
O=C1[C@@H]2Cc3c([nH]c4ccccc34)[C@H](c3ccc(Cl)cc3)N2C(=O)CN1C1CCN(Cc2ccccc2)CC1	17.6% (inactive)
CN1C(=O)[C@]23SSC1(C)C(=O)N2[C@H]1Nc2ccccc2C1([C@@]12c4ccccc4N[C@@H]1N1C(=O)C4(C)SS[C@]1(C(=O)N4C)[C@H]2O)[C@@H]3O (stereo not given in full)	-19.4% (active)
Cc1ccc(C(=O)Nc2ccc(CNCCN3CCNCC3)c(C(F)(F)F)c2)cc1C#Cc1cnc2cccnn12	-54.7% (active)
NC(N)=Nc1ccc(Oc2cccc(NC(N)=Nc3ccc(I)cc3F)c2)cn1	39.3% (inactive)
Cc1nn(-c2ccccc2)c2ncnc(N/N=C/c3cccc(O)c3)c12	35.3% (inactive)
CCN(CC)CCOc1ccc(C(=C(c2ccccc2)C2CCCC2)c2ccc(OCCN(CC)CC)cc2)cc1	-40.9% (active)
CC(C)SC1=NC(=C(C(=N1)NC2=ClC=CC=C2)C#N)C3=CC=CC=C3	84.5% (inactive)
COC1[C@@H]2C[C@H]3C(C)(C)O[C@@](C/C=C(/C)C(=O)O)(C2=O)[C@]32Oc3c(CC=C(C)C)c4c(c(O)c3C(=O)[C@H]12)C=CC(C)(C)O4 (stereo not given in full)	-29.8% (active)
Cc1ccc(C)c(NC2=C(Cl)C(=O)c3nc(C)ccc3C2=O)c1	-25.8% (active)
Cc1[nH]nc2ccc(-c3nc4cnc(N5CCN(C)CC5)cn4c3Nc3ccc(F)cc3Br)cc12	-29.6% (active)

SMILES	growth
CCCCN1C(=O)/C(=c2\sc3n(c2=O)C2C(NN=3)N(CC)C(=O)N2CC)c2cc(Cl)ccc21 (stereo not given)	51.7% (inactive)
CCc1cccc2c3c(sc12)C(c1ccc(OC)cc1)C(C#N)=C(/N=C/c1ccc(Cl)cc1)O3 (stereo not given)	2.87% (active)
CC(=O)c1ccc(NC(=O)COc2ccc(C3SCC(=O)N3c3ccc(Br)cc3)cc2)cc1 (stereo not given)	96.7% (inactive)
O=C(Cn1cc(CN2C(=O)c3ccc([N+](=O)[O-])cc3C2=O)nn1)Nc1ccc(F)cc1Cl	99.2% (inactive)
CC(=O)N1C(=S)NC(=O)C1CC(C)C (stereo not given)	106% (inactive)
N#Cc1nc(-c2ccccc2)oc1S(N)(=O)=O	27.1% (inactive)
COc1cc(OC)c(S(N)(=O)=O)cc1C(=O)/C=C/c1ccc(Cl)cc1	-9% (active)
O=C(CSc1nc2sc3c(c2c(=O)n1-c1ccc(Cl)cc1)CCCC3)NNC(=O)Nc1cccc(C(F)(F)F)c1	2.24% (active)
N#Cc1nc(-c2ccccc2)oc1N1CCC(CO)C1 (stereo not given)	107% (inactive)
CNC(=O)Nc1ccc(Nc2cc(-c3ccc(-n4cccn4)cc3)[nH]n2)c(C)c1	92.7% (inactive)
CC[C@@](C)(NC(=O)C(C)(C)NC(=O)[C@@H](NC(=O)[C@@H]1CCCN1C(=O)C(C)(C)NC(=O)[C@H](CC(C)C)NC(=O)CNC(=O)C(C)(C)NC(=O)[C@@H](NC(=O)C(C)(C)NC(=O)[C@H](CCC(N)=O)NC(=O)[C@H](C)NC(=O)C(C)(C)NC(=O)[C@H](C)NC(=O)C(C)(C)NC(=O)[C@H](C)NC(=O)C(C)(C)NC(C)=O)C(C)C)C(C)C)C(=O)N[C@@H](CCC(N)=O)C(=O)N[C@@H](CCC(N)=O)C(=O)N[C@H](CO)CC1CCCCC1	-35.2% [5 µM] (active)
COc1ccccc1C(=O)Nc1cccc2c1C(=O)C(=O)C=C2	9.19% (active)
CS(=O)(=O)c1ccc(-c2nc3ccccn3c2/C=N/Nc2nc(-c3ccc(Cl)cc3)cs2)cc1	99.2% (inactive)
CC(c1ccccc1)N1CSc2nc3ncncc3n2C1 (stereo not given)	17.4% (inactive)
O=C1[C@H]2Cc3c([nH]c4ccccc34)[C@@H](c3ccc(Cl)cc3)N2C(=O)CN1C1CCN(Cc2ccccc2)CC1	12.9% (inactive)
O=C(NNc1nc2cc(F)ccc2n2c(CN3CC4CNCC4C3)ccc12)c1cnccn1 (stereo not given)	0.485% (active)
NC(N)=Nc1ccc(Nc2cccc(Oc3ccc(Cl)c(C(F)(F)F)c3)c2)cn1	-67.4% (active)
COc1cccc(NC2=CC(=O)C(C)=C(C)C2=O)c1	3.49% (active)
NC(N)=Nc1ccc(Oc2cccc(NC(N)=Nc3ccc(Cl)c(C(F)(F)F)c3)c2)cn1	0.375% (active)
Cc1ccc(-n2cc(/C=N/NC(=O)c3ccncc3)c(-c3ccc(S(C)(=O)=O)cc3)n2)cc1	76.4% (inactive)
